# Experimental data as given in the supplement of paper PMC3616981.
# ± gives the standard deviation of the averaged measurements.
# Compound: CC(C)c1cccc(C(C)C)c1N1C(=O)c2ccc(O)cc2C1=O
# Experiment: reporter fold induction vs vehicle; higher = higher reporter activity
# Procedure, shortened: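 Multiplexed cellular biosensor reporter system with cis response-element and trans nuclear-receptor transcription factor reporter constructs (48 cis, 25 trans) and homogeneous detection, tested in ToxCast Phase II at 8 concentrations (0.091–200 µM). Reporter activity is given as fold induction relative to vehicle control. Replicates were averaged where present.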
Target,reporter fold induction (0.091 µM),reporter fold induction (0.274 µM),reporter fold induction (0.823 µM),reporter fold induction (2.469 µM),reporter fold induction (7.407 µM),reporter fold induction (22.22 µM),reporter fold induction (66.67 µM),reporter fold induction (200 µM)
PBREM_CIS,1.05,1.04,0.916,0.965,1.24,1.15,1.19,1.16
XTT_Cytotoxicity,97.6 ± 5.6,107 ± 18,111 ± 0.85,108 ± 3.1,123 ± 3.8,111.2 ± 0.75,113.8 ± 0.46,106.5 ± 0.33
AR_TRANS,1.06,0.894,1.13,1.02,1.02,1.29,1.01,1.14
TGFb_CIS,1.08,0.916,0.91,0.906,0.939,1.03,1.23,0.915
ERE_CIS,1.55,2.27,1.01,0.967,4.09,3.27,4.08,0.978
M_19_TRANS,1.08,0.97,1.01,0.967,0.981,0.997,1.01,1.02
HNF6_CIS,0.992,0.941,0.978,0.981,0.982,0.952,0.932,0.692
BRE_CIS,0.993,0.878,1.14,0.967,0.938,0.934,3.36,1.05
RARb_TRANS,0.778,0.835,0.897,0.861,1.51,1.95,1.29,0.429
Ahr_CIS,0.965,0.977,0.949,1.01,1.06,1,2.27,1.09
FXR_TRANS,1.17,1.15,1.19,1.17,1.09,1.46,1.82,1.92
C_EBP_CIS,1.02,0.969,1.04,1.04,1.12,0.945,1.31,1.32
RORb_TRANS,0.758,0.955,0.81,1.32,0.966,0.625,0.434,0.342
RARa_TRANS,1.04,0.782,1.21,1.2,1.48,2.4,2.07,0.506
RXRb_TRANS,1.04,1.11,1.24,1.01,1.17,1.19,1.07,0.915
M_06_CIS,0.997,0.997,1.01,0.995,1.02,1.02,0.98,1.09
MRE_CIS,1.05,0.983,1,0.924,1.22,1.2,1.8,3.72
Ets_CIS,1.02,0.953,1.01,1.02,1,0.917,1.01,0.897
FoxA2_CIS,1.02,0.959,1.04,0.939,1.05,0.978,1.28,1.32
